Measured values published in PubChem BioAssay AID651784 (National Center for Advancing Translational Sciences (NCATS), 2012).
Records with an inconclusive call do not appear. The source made the active and inactive calls. Calls follow the shape of the dose curve; as a rule, active = well fitted inhibition curve with a large enough effect; inconclusive = small, poorly fitted or top-dose-only effect; inactive = no such curve, though single readings can be large or run the other way.

test: Acumen qHTS Assay for Inhibitors of the mTORC1 Signaling Pathway in MEF (Tsc2-/-, p53-/-) Cells: Hit Validation; settings: Acumen imaging; activity change, negative = inhibition: at 37.3 µM (top of the series);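 also: phospho-rpS6 Ser235/236 immunofluorescence normalized to propidium iodide cell count; nearly all actives have a fitted effect of over 65% in size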;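 as to activity change, negative = inhibition: cells exposed to compound for 24 hours; plate controls were DMSO for no effect and 7.5 nM rapamycin control for full effect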
Potency is read from the fitted curve at half-maximal effect.

SMILES | activity change, negative = inhibition [%] | Potency
Cc1ccc(C)c(N2CCN(CCCNC(=O)Nc3ccc(Cl)cc3)CC2)c1 | -77 | 
Nc1nc(Nc2ccccc2F)sc1C(=O)c1ccc(Cl)cc1 | -5.15 | 
Cn1nnnc1SCCCNCc1ccccc1OCc1ccc(Cl)cc1 | -60 | 
Cc1ccc([C@H]2Nc3ccc(S(=O)(=O)Nc4cccc(Cl)c4C)cc3[C@H]3C=CC[C@H]32)cc1 | 8.84 | 
COC(=O)c1ccccc1NC(=O)CSc1n[nH]c(CC(C)C)n1 | 5.05 | 
COC(=O)c1cc2sc(C)cc2n1Cc1ccccc1 | -16.6 | 
COC(=O)c1ccccc1NC(=O)c1nc(S(=O)(=O)Cc2cccc(C)c2)ncc1Cl |  | 4.14 µM (active)
COc1ccc2nc(NC(=O)c3nc(S(=O)(=O)Cc4ccccc4F)ncc3Cl)sc2c1 | -106 | 
COc1cc(C(=O)CC2(O)C(=O)N(Cc3ccccc3Cl)c3ccccc32)cc(OC)c1OC (stereo unspecified) | -2.03 | 
CCOc1ccccc1NC(=O)CN1C(=O)C(=O)c2ccccc21 |  | 18.5 µM (active)
COc1ccc(CCN2C(=O)c3[nH]nc(-c4ccccc4O)c3C2c2cccc(OC)c2)cc1 (stereo unspecified) |  | 5.85 µM (active)
CCC(C)n1c(SCc2c(F)cccc2Cl)nc2ccsc2c1=O (stereo unspecified) | -45.2 | 
Cc1ccccc1CN1C(=O)C(O)(CC(=O)c2cccc(Br)c2)c2ccccc21 (stereo unspecified) | -20 | 
Cc1cc(C)c(-c2n[nH]c3c2C(c2ccccc2F)N(Cc2ccco2)C3=O)c(O)c1 (stereo unspecified) | 2.41 | 
COc1ccc(OC)c(NC(=O)c2nnn(CC(=O)Nc3ccc(C(C)C)cc3)c2N)c1 | -27.6 | 
CCN1CCOC(=O)C1CC(=O)Nc1cccc(OC)c1 (stereo unspecified) | -21.3 | 
COc1ccc(NC(=O)CCS(=O)(=O)c2nc(-c3cccs3)cc(C(F)(F)F)n2)cc1OC | -87.3 | 
O=C(NCc1ccccc1)c1ccc2c(c1)N(Cc1ccccc1F)C(=O)c1ccccc1S2=O (stereo unspecified) | -33 | 
COc1ccc(-c2n[nH]c3c2C(c2ccc(O)cc2)N(c2ccc(Br)cc2)C3=O)cc1 (stereo unspecified) | 2.17 | 
CCc1ccc(OCC(=O)Nc2ccc3oc(-c4ccc(OC)cc4)nc3c2)cc1 | 7.33 | 
O=C(CCCn1c(=O)c2ccccc2n(Cc2cccc(Cl)c2)c1=O)NCCc1ccc(Cl)cc1 | -4.01 | 
